Calls of active or inactive are those of the source. How the source made its calls: active means hit-call score of the fitted dose curve at least 0.9, where 1 is the maximum; inactive means score below 0.9.
Target: Estrogen receptor (Homo sapiens) (UniProt P03372)
Assay: OT_ERa_GFPERaERE_0480: Odyssey Thera (OT) 8-hour HeLa Transcription Induction Assay for Estrogen Receptor (AID 2283381)
Protocol: OT_ERa_GFPERaERE_0480 is a cell-based, single-readout assay that uses HeLa, a human cervix cell line, with measurements taken at 8 hours after chemical dosing in a 384-well plate.OT_ERa_GFPERaERE_0480 is one of one assay component(s) measured or calculated from the OT_ERa_GFPERaERE_0480 assay. It is designed to make measurements of fluorescent protein induction, a form of inducible reporter, as detected with optical microscopy: fluorescence microscopy signals by Microscopy technology.Data from the assay component OT_ERa_GFPERaERE_0480 was analyzed into 1 assay endpoint. This assay endpoint, OT_ERa_EREGFP_0480, was analyzed in the positive analysis fitting direction relative to DMSO as the negative control and baseline of activity. Using a type of inducible reporter, measures of receptor for gain-of-signal activity can be used to understand the reporter gene at the pathway-level as they relate to the gene ESR1. Furthermore, this assay endpoint can be referred to as a primary readout, because the performed assay has only produced 1 assay endpoint. To generalize the intended target to other relatable targets, this assay endpoint is annotated to the nuclear receptor intended target family, where the subfamily is steroidal.
All assay endpoints are quantified using high content image analysis algorithms.

Chain of Estrogen receptor (Homo sapiens) (P03372 whole entry, looked up): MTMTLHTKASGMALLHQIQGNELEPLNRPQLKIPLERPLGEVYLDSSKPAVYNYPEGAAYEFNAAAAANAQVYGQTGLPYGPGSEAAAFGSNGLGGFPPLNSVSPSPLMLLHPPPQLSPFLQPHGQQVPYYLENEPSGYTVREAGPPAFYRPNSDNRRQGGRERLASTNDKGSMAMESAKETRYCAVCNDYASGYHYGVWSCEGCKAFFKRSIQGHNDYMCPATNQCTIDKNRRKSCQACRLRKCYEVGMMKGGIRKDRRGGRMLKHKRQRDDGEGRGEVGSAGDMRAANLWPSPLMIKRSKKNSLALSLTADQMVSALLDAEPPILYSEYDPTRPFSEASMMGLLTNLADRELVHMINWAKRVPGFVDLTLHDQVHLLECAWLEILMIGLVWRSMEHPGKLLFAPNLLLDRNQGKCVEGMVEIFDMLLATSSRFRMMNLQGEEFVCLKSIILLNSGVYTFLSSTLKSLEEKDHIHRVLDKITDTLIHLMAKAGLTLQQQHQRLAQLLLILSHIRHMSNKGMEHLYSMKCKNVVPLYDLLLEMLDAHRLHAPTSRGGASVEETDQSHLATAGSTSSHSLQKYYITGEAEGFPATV

Compound | outcome | AC50
CC(C)CCCCCCOC(=O)C1CCCCC1C(=O)OCCCCCCC(C)C (stereo not given) | inactive | –
CCCC(CCC)C(=O)O | inactive | –
NC(N)=O | inactive | –
CCc1ccc(O)c(C(C)(C)C)c1 | inactive | –
O=C(O)c1cccc(C[C@@H]2COc3ccc(OCc4nc5cc(F)ccc5s4)cc3[C@@H]2O)c1 | inactive | –
O=C(O)c1cccc(C(=O)O)c1 | inactive | –
CCCCC(CC)C(=O)OCCOCCOCCOC(=O)C(CC)CCCC (stereo not given) | inactive | –
CCCCCCCCN(C)C | inactive | –
OCCOCCOCCO | inactive | –
C=CN1CCCC1=O | inactive | –
CC1(C)C(=O)N(Cl)C(=O)N1Cl | inactive | –
CC(C)c1nnc2ccc(-c3ocnc3-c3cc(F)ccc3F)cn12 | inactive | –
CCCc1ccccc1 | inactive | –
O=C(O)c1ccc2c(c1)nc(C(=O)NC1CCN(C3CC3)CC1)n2Cc1cc(-c2ccc(Cl)s2)on1 | inactive | –
CCCOc1ccc(S(=O)(=O)N2CCN(CC)CC2)cc1-c1nc2c(CC)n(Cc3ccccn3)nc2c(=O)[nH]1 | inactive | –
O=C(O)CO | inactive | –
CC[C@H](C)C(=O)O[C@H]1C[C@H](O)C=C2C=C[C@H](C)[C@H](CC[C@@H](O)C[C@@H](O)CC(=O)O)[C@H]21 | inactive | –
CCOc1ccc2[nH]cc(C(=O)NCc3ccccc3)c(=O)c2n1 | inactive | –
NC(=O)N(O)[C@@H]1COc2cc(OCc3ccccc3)ccc21 | inactive | –
OC(Cn1cncn1)(Cn1cncn1)c1ccc(F)cc1F | inactive | –

Compound | outcome | AC50
C[C@]12C=CC(=O)C=C1CC[C@H]1[C@@H]3C[C@@H](O)[C@](O)(C(=O)CO)[C@@]3(C)C[C@H](O)[C@@]12F | inactive | –
CCCCCCCCCCCCCCO | inactive | –
NC(=O)N1c2ccccc2C=Cc2ccccc21 | inactive | –
CCCCCCCCCCCCCCCCOS(=O)(=O)O | inactive | –
CCCCN1C(=O)[C@@H]([C@H](O)C2CCCCC2)NC(=O)C12CCN(Cc1ccc(Oc3ccc(C(=O)O)cc3)cc1)CC2 | inactive | –
OCC(CO)(CO)CO | inactive | –
COCc1nnc(-c2ccc[n+]([O-])c2)n1-c1c(Cl)c(Cl)cc2[nH]c(=O)c(=O)[nH]c12 | inactive | –
Cc1ccc(S(=O)(=O)NC(=O)NN2CCCCCC2)cc1 | inactive | –
COc1cc(C(C)C)c2c(c1)S(=O)(=O)N(COc1cc(=O)n3cccc(OCCN4CCCCC4)c3n1)C2=O | – | 23.2 µM (active)
O=C(NO)C1(NS(=O)(=O)c2ccc(Oc3ccc(F)cc3)cc2)CCOCC1 | inactive | –
COc1cc2c(c(OC)c1OC)-c1ccc(OC)c(=O)cc1[C@@H](NC(C)=O)CC2 | inactive | –
CCCCCCCC/C=C\CCCCCCCC(=O)OC[C@@H](O)[C@H]1OC[C@H](O)[C@H]1O | inactive | –
Cc1nccn1-c1ccc(Sc2cccc(C3(C(N)=O)CCOCC3)c2)cc1 | – | 17.4 µM (active)
CC(=O)c1ccccc1 | inactive | –
Cc1cccc(O)c1C | inactive | –
Nc1ccn([C@@H]2O[C@H](CO)[C@@H](O)[C@@H]2O)c(=O)n1 | inactive | –
CCCCCCOC(=O)CC(CC(=O)OCCCCCC)(OC(=O)CCC)C(=O)OCCCCCC | inactive | –
C=CCc1cc(S(=O)(=O)c2ccc(O)c(CC=C)c2)ccc1O | inactive | –
CNC(C)=O | inactive | –
CCc1cccc(CC)c1N | inactive | –
